From PubChem BioAssay (NCATS) come the findings set out here.

Activity calls are given as the source filed them. The call rests on the fitted dose curve; in most records, active means well fitted curve in the direction sought with a large enough effect; inconclusive means small, poorly fitted or top-dose-only effect, or another doubt; inactive means no such curve, though single readings can be large or run the other way.

A short description of this assay: Cellular Toxicity (caspase-3) HUV-EC-C (AID 656). The conditions noted are these: HUV-EC-C cells, caspase-3 activation (apoptosis), vehicle = 0, 100 µM tamoxifen = 100%; series mostly up to 92.2 µM. The text has this:
NIH Chemical Genomics Center [NCGC]
NIH Molecular Libraries Screening Centers Network [MLSCN]
National Institutes of Environmental Health Sciences [NIEHS]
National Toxicology Program [NTP]
We have developed a 1536-well cell-based assay for quantitative high throughput screening (qHTS) against a number of cell lines to determine in vitro caspase 3/7 of small molecules. This particular assay uses the HUV-EC-C cell line which is derived from normal human vascular endothelial cells.
NCGC Assay Protocol Summary:
The Caspase-Glo 3/7 assay (Promega) is a homogeneous method to measure caspase-3 and caspase-7 activities in cultured cells. The quantitation of caspase 3/7 activity is based on the cleavage of a peptide-aminoluciferin substrate. After caspase cleaves the substrate the free aminoluciferin is liberated and serves as the substrate of luciferase, which generates the light. The luminescent signal is proportional to amount of caspase 3/7 activity present.
Using the Caspase-Glo 3/7 assay, the amount of caspase 3/7 activity was measured in the HUV-EC-C cell line with complete culture medium following compound treatment for 16 hours. The assay was performed in opaque white 1536-well plates. In the screen, tamoxifen and doxorubicin were used as positive controls. Library compounds were measured for their ability to cause the activation of caspase 3/7 in the cell line, as reflected by an increase in luminescence signal, in a concentration-dependent manner. Data were normalized to the controls for basal activity (DMSO only) and 100% stimulation (100 uM tamoxifen). AC50 values were determined from concentration-response data modeled with the standard Hill equation.
qHTS protocol for caspase 3/7 assay in HUV-EC-C cell line
[Step] [Parameter] [Value] [Description]
1. Reagent; 5 uL; 1000 HUV-EC-C cells/well
2. Time; 5 hr; 37 °C incubation
4. Controls; 23 nL; Tamoxifen 0.23 uM to 100 uM & doxorubicin 7.0 pM to 100 uM
5. Time; 16 hr; 37 °C incubation
6. Reagent; 5 uL; Caspase-Glo 3/7 reagent
7. Time; 20 min; Room Temperature
8. Detection; Luminescence; Viewlux plate reader
Keywords: caspase 3/7, apoptosis, HUV-EC-C cell line, luminescence, NTPHTS, NTPHTS_NCGC, NIEHS, EPA, DSSTox, MLSMR, MLSCN, NIH Roadmap, qHTS, NCGC
On to `Oc1cccc(O)c1O`, for which the outcome was inactive.

Take `Oc1ccc(/C=C/c2cc(O)cc(O)c2)cc1`: the compound was called inactive.

In the case of `CC1=CC(=O)NS(=O)(=O)O1`, the call was inactive.

Regarding `CCCCC`, the result was inactive.

Consider `O=c1n(CC2CO2)c(=O)n(CC2CO2)c(=O)n1CC1CO1` (stereo unspecified), for which the compound was classed as inactive.

In the case of `CC[C@H]1OC(=O)[C@H](C)[C@@H](O[C@H]2C[C@@](C)(OC)[C@@H](O)[C@H](C)O2)[C@H](C)[C@@H](O[C@@H]2O[C@H](C)C[C@H](N(C)C)[C@H]2O)[C@](C)(O)C[C@@H](C)CN(C)[C@H](C)[C@@H](O)[C@]1(C)O`, the result was inactive.

Consider `Cc1ncc[nH]1`, for which the call was inactive.

As for `CO/N=C(/C(=O)N[C@@H]1C(=O)N2C(C(=O)O)=C(COC(N)=O)CS[C@H]12)c1ccco1`, the compound was called inactive.

Consider `ClC(Cl)Cl`, for which the result was inactive.

On to `CC(C)O`, for which the result was inactive.

As to `C[C@H](CCC(=O)O)[C@H]1CC[C@H]2[C@@H]3CC[C@@H]4C[C@H](O)CC[C@]4(C)[C@H]3C[C@H](O)[C@]12C`, the result was inactive.

For `Cc1ccc(S(=O)(=O)O)cc1C`, the outcome was inactive.

Turning to `CC(C)(C)CC(C)(C)c1ccc(OCCO)cc1`, the compound was classed as inactive.

Take `NCCN`: the outcome was inactive.

In the case of `CC/C=C\C/C=C\C/C=C\CCCCCCCC(=O)O`, the compound was called inactive.

As for `c1ccc2ccccc2c1`, the compound was called inactive.

Turning to `C[C@H]1O[C@@H](O[C@H]2[C@@H](O)C[C@H](O[C@H]3[C@@H](O)C[C@H](O[C@H]4CC[C@@]5(C)[C@H](CC[C@@H]6[C@@H]5C[C@@H](O)[C@]5(C)[C@@H](C7=CC(=O)OC7)CC[C@]65O)C4)O[C@@H]3C)O[C@@H]2C)C[C@H](O)[C@@H]1O`, the outcome was inactive.

Turning to `OCC(O)CO`, the call was inactive.

With `C/C=C/C=C/C(=O)O`, the call was inactive.

As to `OC[C@H]1O[C@@H]2O[C@H]3[C@H](O)[C@@H](O)[C@@H](O[C@H]4[C@H](O)[C@@H](O)[C@@H](O[C@H]5[C@H](O)[C@@H](O)[C@@H](O[C@H]6[C@H](O)[C@@H](O)[C@@H](O[C@H]7[C@H](O)[C@@H](O)[C@@H](O[C@H]1[C@H](O)[C@H]2O)O[C@@H]7CO)O[C@@H]6CO)O[C@@H]5CO)O[C@@H]4CO)O[C@@H]3CO`, the result was inactive.

For `Nc1ncnc2c1ncn2[C@H]1CC[C@@H](CO)O1`, the call was inactive.

On to `O=P(O)(O)O`, for which the result was inactive.

As to `Nc1ccc(N=Nc2ccccc2)c(N)n1`, the result was inactive.

For `CCOC(C)OCC`, the result was inactive.

As to `OCc1ccccc1`, the outcome was inactive.

Take `OCl`: the outcome was inactive.

As to `OB(O)O`, the result was inactive.

Consider `CCCCO`, for which the result was inactive.

With `NC(N)=O`, the compound was classed as inactive.

`CC1=CCC2CC1C2(C)C` (stereo unspecified): the compound was classed as inactive.

As to `COC(=O)c1ccccc1O`, the compound was called inactive.

On to `[O-][N+](=Nc1ccccc1)c1ccccc1`, for which the compound was classed as inactive.

As to `O.O.O.O.O.O.O.O=S(=O)([O-])[O-].[Co+2]`, the compound was classed as inactive.

In the case of `Nc1nccs1`, the compound was called inactive.

For the compound `C[C@H](CCC(=O)O)[C@H]1CC[C@H]2[C@@H]3[C@H](O)C[C@@H]4C[C@H](O)CC[C@]4(C)[C@H]3C[C@H](O)[C@]12C`, the compound was classed as inactive.

Take `CO`: the result was inactive.
